Data on nine compounds can be found in PubChem BioAssay (NCI).

Holding throughout (experiment): NCI-60 one-dose screen, 48 h (100 = growth as untreated, 0 = no growth, -100 = all killed)
Holding throughout (settings): 10 µM unless noted

The subject of assay [1] is SR leukemia.
Assay [2] relates to RPMI-8226 leukemia.
In assay [3] the test system is OVCAR-8 ovarian.
Assay [4] deals with OVCAR-5 ovarian.
The subject of assay [5] is OVCAR-4 ovarian.
For assay [6], the system named is SK-OV-3 ovarian.
Assay [7] concerns IGROV1 ovarian.
Assay [8] has as its system NCI/ADR-RES ovarian.
The test system of assay [9] is T-47D breast.
Assay [10] deals with BT-549 breast.
Assay [11] concerns MDA-MB-435 melanoma.
For assay [12], the system named is SW-620 colon.
Assay [13] relates to MCF7 breast.
Assay [14] concerns HCT-116 colon.
The test system of assay [15] is HCC-2998 colon.
Assay [16] concerns KM12 colon.
Assay [17] deals with HS 578T breast.
Assay [18] has as its system OVCAR-3 ovarian.

Each structure is given as a SMILES string. Compounds without any hit were thinned out: in the full panel of roughly 83,000, 20% have a hit.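 Method: cells in 96-well plates; compound added at one concentration; 48 h incubation; percent growth measured; values under 10 scored active.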 Values without a mark were called inactive. Activity calls are given as the source filed them.

As to `O=C1C(Cl)=C(Nc2ccc(Nc3ccccc3)c(NC3=C(Cl)C(=O)c4ccccc4C3=O)c2)C(=O)c2ccccc21`, the growth in assay [1] was 44.6%; in assay [2], 27.4%; in assay [3], 71.5%; in assay [4], 141%; in [5] it was 54.8%; in assay [6], 80.5%. The growth was 68.6% in assay [7]; 86.4% in assay [8]; 14.9% in assay [9]; 53.3% in assay [10]; 113% in assay [11]; 33.8% in [12]. The growth in assay [13] was 73.7%; in assay [14], 51.2%; in [15], 55.1%; in assay [16] it was 31.6%.
On to `Oc1ccccc1\C=N/N=C/C=C/c1ccccc1`, for which the growth in assay [1] is 71.9%; in assay [2], 107%; in assay [3] it was 103%; in assay [4], 112%; in assay [5], 97.7%; in assay [6], 87.9%. Further, the growth in assay [7] was 101%; in assay [17] it was 106%; in [8] it was 102%; in [9], 76.9%; in assay [11], 105%; in assay [12] it was 106%. In addition, the growth in [14] was 103%; in assay [15], 95.3%; in [16] it was 92.8%.
Take `CC(=O)N(N=O)c1ccc([N+](=O)[O-])cc1Cl`: the growth was 63.1% in [1]; 17.2% in assay [2]; 66.1% in assay [3]; 88.5% in assay [4]; 55.5% in [5]; 66.9% in assay [6]. Besides, the growth in assay [7] is 67.7%; in assay [8], 64.5%; in [9], 29.2%; in assay [10] it was 71.7%; in assay [11], 66.7%; in assay [12], 71.6%. Moreover, the growth in [13] was 52.2%; in [14] it was 44.9%; in assay [15], 76.6%; in [16], 69%.
As to `CC(C)(CNC1CCCCC1)OC(=O)c1ccccc1`, the growth is 106% in [1]; 106% in assay [2]; 101% in assay [3]; 114% in assay [4]; 110% in [5]; 106% in assay [6]. Also, the growth in [7] is 106%; in assay [8], 103%; in assay [9], 104%; in assay [10] it was 99.7%; in assay [11] it was 107%; in assay [12] it was 110%. The growth in assay [13] was 107%; in assay [14], 103%; in assay [15], 111%; in [16] it was 102%.
Regarding `COC(=O)/C=C1/CCCCC1(C)C(=O)OC` (stereo not given), the growth was 92.8% in assay [1]; 101% in assay [2]; 98.4% in assay [3]; 118% in [4]; 110% in assay [6]; 107% in assay [7]. In addition, the growth in assay [18] was 118%; in assay [17] it was 105%; in assay [8], 111%; in [9], 110%; in [10], 89.8%; in assay [11] it was 103%. The growth was 106% in assay [12], 95.7% in assay [14], 119% in [15] and 107% in [16].
For `Nc1nc2cc(O)ccc2n2cc3c(F)cccc3c12`, the growth in assay [1] was 10.8%; in assay [2], 53.7%; in [3] it was 26.5%; in assay [4], 38.7%; in assay [5], -4.95% (active); in assay [7] it was 18.4%. Besides, the growth in [18] is 30%; in [17], -21.4% (active); in assay [8], 15.8%; in [11], -8.3% (active); in assay [12], 17.5%; in assay [13] it was -7.71% (active). The growth is 15.1% in assay [14], 58.5% in assay [15] and 35.3% in assay [16].
Regarding `Clc1ccc(N/N=C/c2ccccn2)nc1`, the growth in [1] is 6.32% (active); in assay [2], 26.3%; in assay [3], 18.1%; in [4] it was 30.3%; in assay [5], 6.01% (active); in assay [6] it was 27.2%. Besides, the growth is 22.3% in assay [18]; 60.1% in assay [17]; -1.35% (active) in assay [8]; 23.4% in assay [10]; 24.4% in assay [11]; 36.7% in [12]. Also, the growth in assay [13] is 0.994% (active); in assay [14], 11.1%; in [15], 24.5%; in assay [16], 24.9%.
As for `O=C1CSC(c2ccccc2Cl)N1c1nnc(-c2ccncc2)o1` (stereo not given), the growth was 96% in assay [1]; 86% in assay [2]; 103% in assay [3]; 94.1% in assay [4]; 97.8% in assay [5]; 89% in assay [7]. The growth in assay [18] was 108%; in assay [17], 109%; in assay [8], 92.3%; in assay [10], 116%; in [11] it was 99.6%; in [12], 99.6%. The growth in assay [14] is 85.5%; in [15], 97.9%; in assay [16], 105%.
As for `C=C(C)[C@@H]1CC[C@]2(COC(=O)c3ccccc3C(=O)O)CC[C@]3(C)[C@H](CC[C@@H]4[C@@]5(C)CCCNC(C)(C)[C@@H]5CC[C@]43C)[C@@H]12`, the growth was 6.59% (active) in assay [1]; 23.3% in assay [2]; 70.5% in assay [3]; 90% in assay [4]; 57.3% in assay [5]; 54.5% in assay [7]. Further, the growth in assay [17] is 78.5%; in [8], 89.7%; in [10], 72.6%; in assay [11] it was 60.9%; in assay [12] it was 70.5%; in assay [13], 26.3%. Further, the growth in [14] was 32.2%; in [15], 72.1%; in assay [16], 51.9%.
